Assay [1] concerns the target Retinoic acid receptor alpha (Homo sapiens) (UniProt P10276). In words: ATG_DR5_RAR_CIS: Attagene CIS-FACTORIAL HepG2 Assay for human Retinoic Acid Receptor Alpha (RARE), DR5 submotif (AID 2282934; active = hit-call score of the fitted dose curve at least 0.9, where 1 is the maximum; inactive = score below 0.9). Particulars: HepG2 Attagene cis-factorial RARE DR5 reporter, mRNA; actives raise or lower the signal. Put shortly: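 Reporter transcripts from a DR5-regulated unit, measured via RT-PCR plus capillary electrophoresis, reflect endogenous RAR activity in transiently transfected human HepG2 liver cells. Exposure lasted 24 h; gain or loss of signal scored against DMSO.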

The nature of assay [2]: ATG_GAL4_TRANS: Attagene TRANS-FACTORIAL HepG2 Assay for GAL4 (Internal Marker) (AID 2282976). Particulars: HepG2 Attagene TRANS GAL4 internal marker reporter. Put shortly:
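First, HepG2 cells were transfected with reporter units under GAL4-UAS control. Next, they were treated with chemical for 24 h. Finally, RNA was reverse-transcribed, PCR-amplified, FAM-labelled and resolved by capillary electrophoresis, with induction scored against DMSO.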

Assay [3] concerns the target Glucocorticoid receptor (Homo sapiens) (UniProt P04150). In words: ATG_GR_TRANS: Attagene TRANS-FACTORIAL HepG2 Assay for human Glucocorticoid Receptor (GR) (AID 2282978).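 Note: activators score as hits since higher reporter transcript over DMSO is fitted.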 Particulars: HepG2 Attagene TRANS GR reporter, mRNA transcription. The procedure, abridged: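 HepG2 cells transiently transfected with multiplexed reporter units in which chimeric NR-GAL4 proteins drive GAL4-UAS reporters; 24 h compound exposure. Reporter mRNA measured by RT-PCR, 6-FAM labelling, HpaI digestion and capillary electrophoresis; gain-of-signal fitted versus DMSO.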

The target of assay [4] is Oxysterols receptor LXR-alpha (Homo sapiens) (UniProt Q13133). In words: ATG_LXRa_TRANS: Attagene TRANS-FACTORIAL HepG2 Assay for human Liver X Receptor alpha (LXRa) (AID 2282980). The conditions noted are these: HepG2 Attagene TRANS reporter, LXRa transactivation. The procedure, abridged:
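Transfect HepG2 with GAL4-UAS multiplex reporter constructs (TRANS format, chimeric receptor-GAL4); treat 24 h; extract RNA, reverse-transcribe, PCR-amplify, FAM-label, HpaI-digest; resolve fragments by capillary electrophoresis. Upward response vs DMSO.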

The target of assay [5] is Oxysterols receptor LXR-beta (Homo sapiens) (UniProt P55055). In words: ATG_LXRb_TRANS: Attagene TRANS-FACTORIAL HepG2 Assay for human Liver X Receptor beta (LXRb) (AID 2282981). Particulars: HepG2 Attagene TRANS GAL4-LXRb reporter, mRNA. Put shortly:
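After 24 h chemical treatment of transfected HepG2 cells carrying exogenous NR-Gal4 chimeras, reporter mRNA was quantified by fluorescent RT-PCR and capillary electrophoresis; activity taken as increase over DMSO controls.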

Assay [6] addresses human Peroxisome Proliferator-activated Receptor alpha (PPARa), PPARA (gene 5465) (UniProt Q07869). Briefly: ATG_PPARa_TRANS: Attagene TRANS-FACTORIAL HepG2 Assay for human Peroxisome Proliferator-activated Receptor alpha (PPARa) (AID 2283001). The procedure, abridged:
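Reporter transcripts quantified by RT-PCR plus capillary electrophoresis after 24 h treatment, fitted upward relative to DMSO. Cells: human HepG2 transiently carrying multiple GAL4-UAS reporter units driven by NR-Gal4 chimeras.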

In assay [7] the target is human Thyroid Receptor alpha (THRa1), THRA (gene 7067) (UniProt P10827). Briefly: ATG_THRa1_TRANS: Attagene TRANS-FACTORIAL HepG2 Assay for human Thyroid Receptor alpha (THRa1) (AID 2283014). The procedure, abridged: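 Reporter transcript induction, read by capillary electrophoresis of 6-FAM-labelled RT-PCR products, reflects activity of a transfected THRa1-Gal4 fusion in HepG2 liver cells. Cells were dosed for 24 h; activity was fitted in the positive direction against DMSO.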
Sequence of human Thyroid Receptor alpha (THRa1), THRA (gene 7067) (P10827 whole entry, looked up, the tested form may be a part): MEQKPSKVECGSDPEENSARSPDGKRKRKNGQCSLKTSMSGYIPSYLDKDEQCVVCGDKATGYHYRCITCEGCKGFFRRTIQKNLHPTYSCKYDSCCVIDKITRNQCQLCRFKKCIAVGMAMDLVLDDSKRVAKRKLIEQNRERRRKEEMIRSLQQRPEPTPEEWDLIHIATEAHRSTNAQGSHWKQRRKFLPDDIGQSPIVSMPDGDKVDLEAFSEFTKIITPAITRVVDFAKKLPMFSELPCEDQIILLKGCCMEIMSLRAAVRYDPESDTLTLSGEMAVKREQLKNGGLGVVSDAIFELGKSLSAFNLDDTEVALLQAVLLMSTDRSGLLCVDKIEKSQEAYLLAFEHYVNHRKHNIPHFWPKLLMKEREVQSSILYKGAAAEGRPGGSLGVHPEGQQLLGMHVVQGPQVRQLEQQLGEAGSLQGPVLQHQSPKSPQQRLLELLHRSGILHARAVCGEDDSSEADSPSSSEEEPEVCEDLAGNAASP

In assay [8] the target is human Vitamin D Receptor (VDR), VDR (gene 7421) (UniProt P11473). Briefly: ATG_VDR_TRANS: Attagene TRANS-FACTORIAL HepG2 Assay for human Vitamin D Receptor (VDR) (AID 2283022). Put shortly: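 Steps: transfect HepG2 with GAL4-UAS-driven reporter constructs; dose compounds 24 h; isolate RNA, reverse-transcribe, PCR-amplify with 6-FAM-labelled primer extension and HpaI digestion; quantify fragments by capillary electrophoresis relative to DMSO.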
Sequence of human Vitamin D Receptor (VDR), VDR (gene 7421) (P11473 whole entry, looked up, the tested form may be a part): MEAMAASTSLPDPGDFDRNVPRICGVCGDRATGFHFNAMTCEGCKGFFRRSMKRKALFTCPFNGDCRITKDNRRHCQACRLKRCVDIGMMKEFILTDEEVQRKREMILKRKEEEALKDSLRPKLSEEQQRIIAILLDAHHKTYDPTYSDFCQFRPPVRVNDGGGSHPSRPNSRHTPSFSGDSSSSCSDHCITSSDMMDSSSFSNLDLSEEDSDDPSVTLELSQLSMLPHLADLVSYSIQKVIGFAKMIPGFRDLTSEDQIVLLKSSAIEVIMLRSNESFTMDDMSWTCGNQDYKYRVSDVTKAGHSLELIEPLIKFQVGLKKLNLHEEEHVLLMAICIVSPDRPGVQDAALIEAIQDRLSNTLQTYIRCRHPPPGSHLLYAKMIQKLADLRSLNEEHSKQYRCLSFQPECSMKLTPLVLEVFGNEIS

Assay [9] is described as follows: TOX21_p53_BLA_p2_viability: Viability Assessment in the Tox21 HCT-116 p53 Agonism Beta-lactamase Assay, Phase 2 (AID 2283591).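 Note: compound exposure lasted 16 h at 37 °C; actives lower the ATP signal meaning cytotoxicity.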 Put shortly:
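Cytotoxicity readout: CellTiter-Glo ATP luminescence, 30 min at room temperature, after the beta-lactamase read. Cells were HCT116 exposed 16 h at 37C to compounds pin-transferred at 217-fold dilution from DMSO stocks.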

Assay [10] can be described thus: TOX21_p53_BLA_p4_viability: Viability Assessment in the Tox21 HCT-116 p53 Agonism Beta-lactamase Assay, Phase 4 (AID 2283597).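 Note: hits lower the luminescence signal meaning cytotoxicity.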 The procedure, abridged: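 Readout: ATP luminescence (CellTiter-Glo), measured 30 min after reagent addition at RT. The reagent followed a 2 h CCF4-AM incubation, and the cells had been exposed to compound for 16 h at 37C.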
The nature of assay [11]: CCTE_Harrill_HTTr_Apoptosis_MCF7: CCTE's 6-hour Apoptosis Assessment for the High-Throughput Transcriptomics (HTTr) Platform, in MCF-7 cells cultured in DMEM + 10% fetal bovine serum, Harrill Lab (AID 2284011; active = hit-call score of the fitted dose curve at least 0.9, where 1 is the maximum; inactive = score below 0.9). The procedure, abridged: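 MCF-7 (DMEM + 10% FBS), 384-well; 8-pt dilution series, 6 h chemical exposure; caspase-3/7 activation via CellEvent Caspase 3/7 Green, HCI; bidirectional fit vs DMSO.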

The nature of assay [12]: ATG_PBREM_CIS: Attagene CIS-FACTORIAL HepG2 Assay for human Phenobarbital-responsive Enhancer Module (PBREM) (AID 2282955; active = hit-call score of the fitted dose curve at least 0.9, where 1 is the maximum; inactive = score below 0.9). Particulars: HepG2 PBREM cis-reporter, Attagene multiplexed transcription; actives raise or lower the signal. Put shortly:
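HepG2 cells transiently transfected with multiple cis-regulated reporter transcription units; endogenous factor activity at the PBREM element measured as reporter mRNA 24 h after dosing, via RT-PCR and capillary electrophoresis of fluorescent fragments; bidirectional fitting versus DMSO.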

Assay [13] is described as follows: ATG_M_32_TRANS: Attagene TRANS-FACTORIAL HepG2 Assay for M32 Transcription Factor (Internal Marker) (AID 2282984).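 Note: transcript level of a background control reporter unit measured by RT-PCR and capillary electrophoresis.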 The conditions noted are these: HepG2 Attagene TRANS M32 internal marker reporter. The procedure, abridged:
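Internal background reporter in transfected HepG2: after 24 h chemical exposure, RNA reverse-transcribed, reporter cDNA amplified, fluorescently labelled and HpaI-cut, then sized by capillary electrophoresis. Gain of signal fitted against DMSO control.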

Assay [14] concerns the target Nuclear receptor subfamily 4 group A member 2 (Homo sapiens) (UniProt P43354). In words: ATG_NURR1_TRANS: Attagene TRANS-FACTORIAL HepG2 Assay for human Nuclear Receptor Related Protein 1 (NURR1) (AID 2282985). The conditions noted are these: HepG2 Attagene TRANS reporter, mRNA readout. Put shortly:
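Reporter transcript induction, measured by RT-PCR with fluorescent labelling, HpaI digestion and capillary electrophoresis, after 24 hr dosing of human HepG2 cells transiently expressing an exogenous NR-Gal4 fusion with GAL4-UAS-driven reporters; DMSO as baseline.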

Assay [15] has as its target human RAR-related Orphan Receptor beta (RORb), RORB (gene 6096) (UniProt Q92753). In words: ATG_RORb_TRANS: Attagene TRANS-FACTORIAL HepG2 Assay for human RAR-related Orphan Receptor beta (RORb) (AID 2283010). Put shortly: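 Transfect HepG2 with multiple GAL4-UAS reporter transcription units; dose chemicals for 24 h; isolate RNA, reverse-transcribe and PCR-amplify reporter sequences; label, digest and resolve fragments by capillary electrophoresis; fit increases relative to DMSO.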

Assay [16] deals with Bile acid receptor (Homo sapiens) (UniProt Q96RI1). In words: ATG_IR1_CIS: Attagene CIS-FACTORIAL HepG2 Assay for human Nuclear Receptor Subfamily 1 Group H Member 4 (NR1H4), IR1 submotif (AID 2282946; active = hit-call score of the fitted dose curve at least 0.9, where 1 is the maximum; inactive = score below 0.9). Particulars: IR1 reporter transcription, actives raise or lower the signal. Put shortly:
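HepG2 cells transiently transfected with multiplexed cis-element reporter units read endogenous transcription factor activity. After 24 h compound exposure, reporter mRNA was quantified by RT-PCR, fluorescent labelling, HpaI digestion and capillary electrophoresis; bidirectional fitting versus DMSO baseline.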

The target in assay [17] is human Peroxisome Proliferator-activated Receptor delta (PPARd), PPARD (gene 5467) (UniProt Q03181). Briefly: ATG_PPARd_TRANS: Attagene TRANS-FACTORIAL HepG2 Assay for human Peroxisome Proliferator-activated Receptor delta (PPARd) (AID 2283002). The procedure, abridged: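 Read-out is induced reporter mRNA, quantified by RT-PCR with fluorescent labelling and capillary electrophoresis after 24 h dosing. Cells are HepG2 transiently carrying multiple GAL4-UAS reporter units driven by exogenous NR-GAL4 chimeras; DMSO serves as baseline.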

A short description of assay [18]: TOX21_p53_BLA_p3_viability: Viability Assessment in the Tox21 HCT-116 p53 Agonism Beta-lactamase Assay, Phase 3 (AID 2283593).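 Note: cells exposed to compound for 16 h before reading.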 The procedure, abridged:
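Cellular ATP was quantified by CellTiter-Glo luminescence, read after 30 min at room temperature. Beforehand, HCT116 cells (4000/well) received compound 5 h post-seeding, 217-fold diluted from DMSO, then incubated 16 h at 37C.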

Assay [19] addresses Nuclear receptor subfamily 1 group I member 3 (Homo sapiens) (UniProt Q14994). Briefly: ATG_CAR_TRANS: Attagene TRANS-FACTORIAL HepG2 Assay for human Constitutive Androstane Receptor (CAR) (AID 2282969).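 Note: activators raise reporter mRNA above DMSO so AC50 marks induction.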 Particulars: HepG2 Attagene TRANS-FACTORIAL CAR reporter. Put shortly:
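Signal is reporter mRNA induction relative to DMSO, measured 24 h after dosing by RT-PCR with fluorescent primer extension and capillary electrophoresis. Human HepG2 liver cells carried transiently transfected chimeric NR-Gal4/GAL4-UAS reporter constructs.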

For assay [20], the target named is Peroxisome proliferator-activated receptor gamma (Homo sapiens) (UniProt P37231). Briefly: ATG_PPARg_TRANS: Attagene TRANS-FACTORIAL HepG2 Assay for human Peroxisome Proliferator-activated Receptor-gamma (PPARg) (AID 2283007). Put shortly: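 HepG2 cells transiently transfected with multiplexed GAL4-UAS reporter units and exogenous chimeric NR-Gal4 proteins; reporter mRNA quantified after 24 h compound exposure by RT-PCR, fluorescent labelling, HpaI digestion and capillary electrophoresis; gain-of-signal fitted versus DMSO baseline.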

Inconclusive results are not listed. Activity calls are given as the source filed them. Rule for the calls, unless noted: active = hit-call score of the fitted dose curve at least 0.9, where 1 is the maximum; inconclusive = response in the unintended direction; inactive = score below 0.9.

Sequence of Oxysterols receptor LXR-beta (Homo sapiens) (P55055 whole entry, looked up, the tested form may be a part): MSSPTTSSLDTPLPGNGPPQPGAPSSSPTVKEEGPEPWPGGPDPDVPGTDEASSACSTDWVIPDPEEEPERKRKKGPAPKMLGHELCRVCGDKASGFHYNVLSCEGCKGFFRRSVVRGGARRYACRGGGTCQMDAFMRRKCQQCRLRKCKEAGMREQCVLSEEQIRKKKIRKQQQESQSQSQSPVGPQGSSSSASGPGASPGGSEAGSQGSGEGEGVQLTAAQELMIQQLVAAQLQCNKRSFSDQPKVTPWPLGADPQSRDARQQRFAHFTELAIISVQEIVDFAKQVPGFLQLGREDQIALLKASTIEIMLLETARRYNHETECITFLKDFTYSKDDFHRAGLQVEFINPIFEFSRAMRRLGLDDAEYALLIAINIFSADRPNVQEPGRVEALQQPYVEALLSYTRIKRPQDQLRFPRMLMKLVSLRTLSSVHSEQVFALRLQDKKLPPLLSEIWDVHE
Sequence of Nuclear receptor subfamily 4 group A member 2 (Homo sapiens) (P43354 whole entry, looked up, the tested form may be a part): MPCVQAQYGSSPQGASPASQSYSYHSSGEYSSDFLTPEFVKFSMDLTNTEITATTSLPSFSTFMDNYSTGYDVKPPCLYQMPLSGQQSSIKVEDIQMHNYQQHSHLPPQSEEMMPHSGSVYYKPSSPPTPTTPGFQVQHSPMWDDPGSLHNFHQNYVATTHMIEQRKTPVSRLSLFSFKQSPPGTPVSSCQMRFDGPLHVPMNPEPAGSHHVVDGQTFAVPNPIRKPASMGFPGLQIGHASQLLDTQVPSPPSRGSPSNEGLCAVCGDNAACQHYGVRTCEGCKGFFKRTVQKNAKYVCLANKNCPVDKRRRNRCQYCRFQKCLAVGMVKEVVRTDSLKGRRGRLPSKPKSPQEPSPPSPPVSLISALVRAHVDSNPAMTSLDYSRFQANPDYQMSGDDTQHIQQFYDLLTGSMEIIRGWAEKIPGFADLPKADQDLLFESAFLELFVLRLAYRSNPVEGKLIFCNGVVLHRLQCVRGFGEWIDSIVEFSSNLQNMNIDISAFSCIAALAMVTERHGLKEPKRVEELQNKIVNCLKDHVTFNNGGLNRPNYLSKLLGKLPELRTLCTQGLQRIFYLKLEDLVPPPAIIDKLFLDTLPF
Sequence of Oxysterols receptor LXR-alpha (Homo sapiens) (Q13133 whole entry, looked up, the tested form may be a part): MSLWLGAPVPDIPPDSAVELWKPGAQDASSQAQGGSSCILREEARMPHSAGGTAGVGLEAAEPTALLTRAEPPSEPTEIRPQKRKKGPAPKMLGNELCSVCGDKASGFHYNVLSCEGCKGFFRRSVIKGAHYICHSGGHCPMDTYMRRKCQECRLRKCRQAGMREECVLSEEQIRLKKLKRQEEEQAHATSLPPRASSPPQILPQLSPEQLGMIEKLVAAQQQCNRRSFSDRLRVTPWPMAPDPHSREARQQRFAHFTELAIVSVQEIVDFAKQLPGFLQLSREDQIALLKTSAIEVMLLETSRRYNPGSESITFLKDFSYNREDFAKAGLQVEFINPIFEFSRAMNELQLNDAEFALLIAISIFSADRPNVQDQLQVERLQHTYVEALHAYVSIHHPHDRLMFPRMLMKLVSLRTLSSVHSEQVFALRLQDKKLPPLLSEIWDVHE
Sequence of human Peroxisome Proliferator-activated Receptor alpha (PPARa), PPARA (gene 5465) (Q07869 whole entry, looked up, the tested form may be a part): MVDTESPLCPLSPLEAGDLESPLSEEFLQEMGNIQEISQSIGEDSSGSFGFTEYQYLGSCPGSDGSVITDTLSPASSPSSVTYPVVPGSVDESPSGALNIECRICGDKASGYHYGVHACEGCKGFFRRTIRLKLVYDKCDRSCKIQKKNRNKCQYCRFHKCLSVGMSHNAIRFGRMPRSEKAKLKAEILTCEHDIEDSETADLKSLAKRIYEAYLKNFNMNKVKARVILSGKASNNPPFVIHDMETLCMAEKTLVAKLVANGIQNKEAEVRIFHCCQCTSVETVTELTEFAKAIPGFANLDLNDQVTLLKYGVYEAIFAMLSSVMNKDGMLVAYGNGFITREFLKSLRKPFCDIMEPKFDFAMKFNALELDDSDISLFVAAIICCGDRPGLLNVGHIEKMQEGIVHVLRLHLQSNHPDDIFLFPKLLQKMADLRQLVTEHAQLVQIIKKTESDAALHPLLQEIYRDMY
Sequence of Glucocorticoid receptor (Homo sapiens) (P04150 whole entry, looked up, the tested form may be a part): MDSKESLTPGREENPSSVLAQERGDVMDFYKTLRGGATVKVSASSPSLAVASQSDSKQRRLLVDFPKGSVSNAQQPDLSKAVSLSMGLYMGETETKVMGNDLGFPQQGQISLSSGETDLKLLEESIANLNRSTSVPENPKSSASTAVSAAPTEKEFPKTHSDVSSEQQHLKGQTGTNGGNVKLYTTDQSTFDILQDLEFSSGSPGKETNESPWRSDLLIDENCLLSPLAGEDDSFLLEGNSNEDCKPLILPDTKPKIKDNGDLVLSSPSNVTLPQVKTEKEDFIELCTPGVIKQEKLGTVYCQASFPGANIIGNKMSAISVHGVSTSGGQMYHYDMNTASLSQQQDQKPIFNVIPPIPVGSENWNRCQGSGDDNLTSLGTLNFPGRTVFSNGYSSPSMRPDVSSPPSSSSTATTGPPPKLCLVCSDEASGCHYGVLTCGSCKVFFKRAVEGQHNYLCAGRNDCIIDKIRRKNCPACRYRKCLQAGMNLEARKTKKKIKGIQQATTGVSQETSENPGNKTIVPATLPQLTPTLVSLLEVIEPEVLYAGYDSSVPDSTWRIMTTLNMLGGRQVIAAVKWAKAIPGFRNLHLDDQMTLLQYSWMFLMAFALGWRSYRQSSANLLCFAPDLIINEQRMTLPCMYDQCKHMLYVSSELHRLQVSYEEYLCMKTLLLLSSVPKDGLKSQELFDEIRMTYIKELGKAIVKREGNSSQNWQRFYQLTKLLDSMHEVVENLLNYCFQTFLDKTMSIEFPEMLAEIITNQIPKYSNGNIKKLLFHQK
Sequence of human RAR-related Orphan Receptor beta (RORb), RORB (gene 6096) (Q92753 whole entry, looked up, the tested form may be a part): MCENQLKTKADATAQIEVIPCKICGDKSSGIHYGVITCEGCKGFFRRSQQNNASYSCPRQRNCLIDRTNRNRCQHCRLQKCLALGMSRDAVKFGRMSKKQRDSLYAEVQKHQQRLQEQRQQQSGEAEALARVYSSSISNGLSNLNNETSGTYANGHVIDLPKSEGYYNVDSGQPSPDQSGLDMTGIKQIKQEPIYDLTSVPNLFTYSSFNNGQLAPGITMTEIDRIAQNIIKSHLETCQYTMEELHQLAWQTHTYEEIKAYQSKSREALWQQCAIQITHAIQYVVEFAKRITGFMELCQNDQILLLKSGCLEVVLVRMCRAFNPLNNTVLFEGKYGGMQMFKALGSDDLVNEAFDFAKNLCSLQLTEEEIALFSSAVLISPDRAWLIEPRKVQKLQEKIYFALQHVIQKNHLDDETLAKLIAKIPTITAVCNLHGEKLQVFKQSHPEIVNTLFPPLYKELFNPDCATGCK
Sequence of Retinoic acid receptor alpha (Homo sapiens) (P10276 whole entry, looked up): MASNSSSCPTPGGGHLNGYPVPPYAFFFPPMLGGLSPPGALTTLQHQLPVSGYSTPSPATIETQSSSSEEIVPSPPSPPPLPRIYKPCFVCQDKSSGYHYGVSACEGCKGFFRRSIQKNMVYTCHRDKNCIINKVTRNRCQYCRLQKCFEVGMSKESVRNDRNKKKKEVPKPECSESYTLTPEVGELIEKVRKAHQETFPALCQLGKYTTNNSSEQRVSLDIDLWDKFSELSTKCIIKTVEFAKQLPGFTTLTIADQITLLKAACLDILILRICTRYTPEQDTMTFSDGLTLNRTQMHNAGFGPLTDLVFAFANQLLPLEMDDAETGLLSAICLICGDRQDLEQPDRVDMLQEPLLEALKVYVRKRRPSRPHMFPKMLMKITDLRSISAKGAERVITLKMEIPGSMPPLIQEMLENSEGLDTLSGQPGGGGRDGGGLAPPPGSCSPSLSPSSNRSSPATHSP
Sequence of Nuclear receptor subfamily 1 group I member 3 (Homo sapiens) (Q14994 whole entry, looked up, the tested form may be a part): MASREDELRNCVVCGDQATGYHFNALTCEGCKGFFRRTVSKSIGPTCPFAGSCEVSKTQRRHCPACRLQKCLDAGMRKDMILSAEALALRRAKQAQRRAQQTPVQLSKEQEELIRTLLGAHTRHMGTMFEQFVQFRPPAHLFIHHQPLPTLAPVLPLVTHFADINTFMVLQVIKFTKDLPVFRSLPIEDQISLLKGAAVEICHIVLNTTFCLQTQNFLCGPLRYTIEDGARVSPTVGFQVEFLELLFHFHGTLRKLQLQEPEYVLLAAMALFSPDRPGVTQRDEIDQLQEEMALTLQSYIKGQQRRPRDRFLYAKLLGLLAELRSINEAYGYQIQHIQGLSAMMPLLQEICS

With `CN(C)CCC#N`, the result in [1], in assay [2], in assay [3], in assay [4], in assay [5] and in [6] was inactive. Besides, the molecule was called inactive in assay [7], in assay [8], in assay [9], in [10] and in assay [11].
Regarding `ClCCCCCCCl`, the molecule was classed as inactive in assay [1], in assay [12], in assay [4], in [5], in [13] and in assay [14]. For the same molecule, the outcome in assay [6], in [15] and in assay [8] was inactive.
Regarding `[N-]=[N+]=CC(=O)OC[C@H](N)C(=O)O`, the molecule was called inactive in [1], in assay [16], in [2], in [4], in [5] and in assay [13]. Further, the molecule was classed as inactive in [14], in [6], in [17], in assay [15], in [8] and in assay [9]. In addition, the molecule was called inactive in assay [18], in assay [10] and in assay [11].
Regarding `Nc1ccccc1C(=O)OCCc1ccccc1`, the result in [1], in assay [19], in assay [3], in assay [4], in assay [5] and in assay [13] was inactive. Further, the molecule was classed as inactive in assay [14], in [6], in assay [15], in assay [7], in [9] and in assay [18]. In addition, the molecule was called inactive in assay [10]. Besides, in [12], the AC50 was 21.3 µM (active).
For `CCOC(=O)C1OC1(C)c1ccccc1` (stereo unspecified), the result in [12], in assay [19], in assay [3], in assay [4], in assay [5] and in assay [14] was inactive. The call in [6], in assay [15], in assay [9], in assay [18] and in [10] was inactive. Moreover, the AC50 in assay [20] is 100 µM (active).

The values are drawn from PubChem BioAssay (EPA / NIEHS).
